Results with a measured potency or affinity are listed apart.

This assay in a line: loss of vesicle association with mouse CD8+ T cells – mouse 2C CD8+ T cells, flow cytometry, dose response (AID 485284).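 Note: drosophila derived vesicles carrying Ld MHC with QL9 peptide plus B7-1 and ICAM-1; vesicle binding seen as anti-B7-1 PE fluorescence on CD8 gated cells.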 The settings on record: 2C mouse CD8+ T cell-exosome binding; at 45 µM (top of the series). (In general: In flow cytometry, cells or beads pass a laser one at a time.)
As for `COc1ccc2c3c1OC1[C@H](O)CCC4[C@@H](C2)N(C)CC[C@]314` (stereo partly specified), the binding remaining, % of control was 230%.

As to `COC(=O)C1=C(c2c(C)noc2C)C[C@@H]2CC[C@H]1N2C(=O)NCCOc1ccccc1Cl`, the binding remaining, % of control stood at 124%.

Consider `CC(C)(O)C(=O)Nc1ccc([N+](=O)[O-])c(C(F)(F)F)c1`, for which the binding remaining, % of control turned out to be 166%.

For `COC(=O)C1=C(c2ccc(F)cc2F)C[C@@H]2CC[C@H]1N2C(=O)NCCNC(C)=O`, the binding remaining, % of control was 107%.

Consider `O=C(Nc1ccc(Cl)cc1)O/N=C(\c1ccccc1)c1ccccn1`, for which the binding remaining, % of control is 85.8%.

Take `Cc1sc2ncnc(NCC(C)(C)N3CCOCC3)c2c1C`: the binding remaining, % of control came to 133%.

These data come from PubChem BioAssay AID485284 (NMMLSC, 2010).
